In the library only some 0.96% were active in any assay of this set; here they are far more common.
TRPML1 blocker: inhibitors of human TRPML1 channel | TRPML1-inducible cells, Ca2+ dye fluorescence, FDSS; stronger effect = lower value; inhibition of EC80 agonist-evoked calcium signal | activity change, negative = inhibition, % (no concentration beside the values) | 390,000 tested, 0.02% active; in the data active = activity change below about -50%; inconclusive = between about -30% and that limit;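 also: stimulus is agonist 54-4 at its EC80 concentration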
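Calcium fluorescence in TRPML1-DL cells induced overnight with Tet: a 110 s read after compound pin addition, then a 110 s antagonist read after challenge with 54-4 at 4 uM final (EC80).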
TRPML1 agonist: human mucolipin-1 channel agonism | Q9GZU1 | TRPML1-expressing cells, Ca2+ dye fluorescence, FDSS | activation, % (concentration not given with the values) | 410,000 tested, 0.12% active | AID 624414; in the data active = activation above about 50%; inconclusive = mostly about 30% to 49%
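TRPML1-DL cells, Tet-induced overnight (~16 h, 37 degrees C), loaded 45-90 min at room temperature with Ca8 no-wash calcium dye plus quencher. FDSS fluorescence: 10 s baseline, compound pin-transfer, 110 s agonist read, then EC80 54-4 (4uM final) and 110 s antagonist read.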
TRHR agonist: agonists of human TRH receptor; 360,000 tested, 0.18% active; P34981; activation, % at 2 µM; TRHR cells, calcium flux fluo-8, FDSS agonist mode; in the data active = activation above about 30%
Target sequence (P34981 whole entry, looked up): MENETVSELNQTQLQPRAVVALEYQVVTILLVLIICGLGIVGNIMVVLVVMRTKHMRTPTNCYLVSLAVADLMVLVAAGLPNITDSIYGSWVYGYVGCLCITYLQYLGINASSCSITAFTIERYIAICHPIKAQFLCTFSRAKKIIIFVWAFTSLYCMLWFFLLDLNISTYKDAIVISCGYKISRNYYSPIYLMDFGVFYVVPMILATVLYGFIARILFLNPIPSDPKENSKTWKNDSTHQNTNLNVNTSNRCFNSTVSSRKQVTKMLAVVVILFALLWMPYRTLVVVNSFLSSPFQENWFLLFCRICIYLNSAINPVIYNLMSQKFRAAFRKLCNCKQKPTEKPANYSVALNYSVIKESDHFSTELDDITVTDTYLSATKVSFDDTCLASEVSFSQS
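Fluo-8-loaded TRHR cells; 10 s baseline, compound added, kinetic Ca2+ fluorescence read 1/s, agonist mode.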
TRHR enhancer: allosterically enhances the human TRH receptor; P34981; 360,000 tested, 0.66% active; TRHR cells, fluo-8 calcium fluorescence, EC20 TRH enhancement; enhancement, % at 2 µM; in the data active = enhancement above about 30%
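TRHR-expressing cells loaded with fluo-8 calcium dye were read kinetically (ex 480/em 530) during compound addition, then stimulated with an EC20 of TRH (10 nM final). Enhancement of the Gq-mediated intracellular calcium response was scored.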
TRPV1 PAM: potentiators of human vanilloid receptor 1 (TRPV1); TRPV1-expressing cells, Fluo-8 calcium influx, capsaicin EC20 potentiation; potentiation, % at 8.33 µM; 320,000 tested, 0.02% active; in the data active = potentiation above about 80%; inconclusive = between about 30% and that limit
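TRPV1-expressing cells were cultured overnight at 35.5C and loaded with Fluo-8 calcium dye for 40 to 90 min at room temperature. After a 10 s baseline, compound was added and calcium influx was read kinetically for 3 min (ex 480/em 520 nm).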
TRPV1 ag: activates the human vanilloid receptor TRPV1; Q8NER1; TRPV1-expressing cells, Fluo-8 calcium influx, agonist mode; activation, % at 8.33 µM; 320,000 tested, 0.19% active; in the data active = activation above about 80%; inconclusive = between about 30% and that limit
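Cells expressing TRPV1 were dye-loaded with Fluo-8 and read kinetically: 10 s baseline, 3 min after compound (agonist portion), then 2 min after EC20 capsaicin (allosteric enhancer portion). Calcium-bound dye fluorescence at 480/520 nm.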
Of the large screens only hits and unclear results are named; the others gave an inactive call; ! = not confirmed by another sample.

O=C(Nc1ccc(OC(F)F)cc1)c1nc(S(=O)(=O)Cc2ccccc2F)ncc1Cl	none (no result: TRPML1 blocker, TRHR agonist, TRHR enhancer, TRPV1 PAM, TRPV1 ag)
Cc1cc2ccc(Cl)nc2nc1C	none (no result: TRPML1 blocker, TRHR agonist, TRHR enhancer, TRPV1 PAM, TRPV1 ag)
O=C(NCCc1ccccc1)C1CCN(Cc2cc3ccccc3n2Cc2cccc(Cl)c2)CC1	TRHR enhancer 30.9 (no result: TRPV1 PAM, TRPV1 ag)
O=C(Nc1ccc(Cl)cc1Cl)[C@@H]1CC=C[C@@H]2CCN(C3CCCCC3)C(=O)[C@@H]21	none (no result: TRPML1 blocker, TRHR agonist, TRHR enhancer, TRPV1 PAM, TRPV1 ag)
N#C/C(=C\c1ccc(-c2ccccc2C(=O)O)o1)c1nc2ccccc2[nH]1	TRHR agonist 46!
CC(=O)Nc1ccc2sc(C)nc2c1	TRHR enhancer 37.4 (no result: TRPV1 PAM, TRPV1 ag)
CC(=O)NNc1ncnc2c1cnn2-c1ccc(C)c(Cl)c1	TRHR enhancer 31
Cc1ccc(CSC2=NS(=O)(=O)c3ccccc32)cc1	none (no result: TRPML1 blocker, TRHR agonist, TRHR enhancer, TRPV1 PAM, TRPV1 ag)
COC(=O)C(CC(C)C)NS(=O)(=O)c1ccccc1Br (stereo not given)	none (no result: TRHR agonist, TRHR enhancer, TRPV1 PAM, TRPV1 ag)
CCOCCCNC(=O)C1CCCN(Cc2nc(-c3ccc(CC)cc3)oc2C)C1 (stereo not given)	TRHR enhancer 32.0 (no result: TRPV1 PAM, TRPV1 ag)
Cc1nnnn1/C(=C\c1ccccc1)C(=O)OCC(=O)NC(C)(C)C	TRHR enhancer 33.0
Cn1c(CCN2CCN(c3ccccc3)CC2)nc2cc(NC(=O)c3ccco3)ccc21	TRHR enhancer 33 (no result: TRPV1 PAM, TRPV1 ag)
C=CCn1c(SCC)nc2ccccc2c1=O	none (no result: TRPML1 blocker, TRHR agonist, TRHR enhancer, TRPV1 PAM, TRPV1 ag)
COc1ccc(CCNC(=O)CSc2nc(O)c(CCC(C)C)c(=O)[nH]2)cc1OC	none
CN1CCN(Cc2c(O)ccc3cc(-c4ccccc4)c(=O)oc23)CC1	none (no result: TRPV1 PAM, TRPV1 ag)
S=C(NCCCc1cnc[nH]1)NCCCN(Cc1ccc(Cl)cc1)c1ccc(Br)cc1	none (no result: TRPML1 blocker, TRHR agonist, TRHR enhancer, TRPV1 PAM, TRPV1 ag)
N=c1n(N)c2ccccc2n1CC(=O)c1ccc(Br)cc1	TRHR enhancer 33
CNC(=O)c1csc(-c2ccc(C)cc2)n1	TRPV1 ag 81
NS(=O)(=O)c1ccc(CNC(=O)CCCSc2ccccc2)cc1	TRPV1 ag 84
O=C(Nc1ccc([N+](=O)[O-])cc1Cl)c1cc(Cl)cc(Cl)c1O	none (no result: TRPML1 blocker, TRHR agonist, TRHR enhancer, TRPV1 PAM, TRPV1 ag)
COCCNc1ccnc2c(Cl)cccc12	none
Cc1ccc2nc(-c3ccc(C)c(NC(=O)COc4ccccc4Cl)c3)oc2c1	none (no result: TRPML1 blocker, TRHR agonist, TRHR enhancer, TRPV1 PAM, TRPV1 ag)
c1ccc(CN(Cc2ccccc2)Cc2nnc(-c3cc4ccccc4[nH]3)o2)cc1	none (no result: TRPML1 blocker, TRPML1 agonist, TRPV1 PAM, TRPV1 ag)
CCOC(=O)[C@H]1[C@H]2COc3ccc(Cl)cc3[C@@H]2N2C(=O)c3cc(F)c(F)cc3NC(=O)[C@@]12C	TRPV1 ag 81
COCCN(Cc1cc2cccc(C)c2[nH]c1=O)C(=O)c1ccccc1	none
CN1CCc2c(sc(NC(=O)CSc3ccccc3)c2-c2nc3ccccc3s2)C1	TRPML1 agonist 59.4, TRHR agonist 115.2, TRPV1 ag inconclusive
O=S(=O)(c1ccccc1Cl)N1CCN(c2nc(-c3cccs3)nc3ccccc23)CC1	none (no result: TRPML1 blocker, TRHR agonist, TRHR enhancer, TRPV1 PAM, TRPV1 ag)
CCOC(=O)C1=C(C)NC2=C(C(=O)C(C(=O)OCC)C(c3ccco3)C2)C1c1ccccc1C (stereo not given)	none (no result: TRPML1 blocker, TRHR agonist, TRHR enhancer, TRPV1 PAM, TRPV1 ag)
O=C(/C=C/c1cn(CC(O)CN2CCOCC2)c2ccccc12)c1cccs1 (stereo not given)	TRHR agonist 32 (no result: TRPML1 blocker, TRPML1 agonist)
Cc1cc2nc3s/c(=C/c4ccc(-c5ccccc5C(=O)O)o4)c(=O)n3c2cc1C	TRHR agonist 77, TRPV1 ag inconclusive
CCCCCn1ccc(=N)cc1	TRHR enhancer 36
O=C1/C(=C\c2ccc(O)cc2)SC(=S)N1/N=C/c1ccc(O)cc1	TRHR agonist 52
COc1cccc(NC(=O)CNS(=O)(=O)c2ccc(Cl)cc2)c1	none
O=c1oc2c(CN3CCCCC3)c(O)ccc2cc1-c1nc2ccccc2[nH]1	TRHR agonist 261, TRHR enhancer 40, TRPV1 ag 85
O=S(=O)(c1ccc(Cl)cc1)c1nc(-c2cccc(Br)c2)oc1NCc1ccccc1	TRHR enhancer 31 (no result: TRPV1 PAM, TRPV1 ag)
Cc1nc2cc(NC(=O)CS(=O)(=O)c3ccccc3)ccc2s1	none
Cc1ccc(C(=O)/C=C/c2cn(CC(O)CN3CCOCC3)c3ccccc23)cc1 (stereo not given)	none

High-throughput results (PubChem BioAssay)
